PubChem BioAssay (EPA / NIEHS)
Results filed as inconclusive are left out. Activity calls are given as the source filed them. Rule for the calls, unless noted: active = hit-call score of the fitted dose curve at least 0.9, where 1 is the maximum; inactive = score below 0.9.

How the values were obtained:
[1] = biological target: Glucocorticoid receptor (Homo sapiens) (UniProt P04150); experiment: ATG_GR_TRANS: Attagene TRANS-FACTORIAL HepG2 Assay for human Glucocorticoid Receptor (GR) (AID 2282978; active = hit-call score of the fitted dose curve at least 0.9, where 1 is the maximum;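 note: activators score as hits since higher reporter transcript over DMSO is fitted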); details: HepG2 Attagene TRANS GR reporter, mRNA transcription
Glucocorticoid receptor (Homo sapiens), sequence (P04150 whole entry, looked up, the tested form may be a part): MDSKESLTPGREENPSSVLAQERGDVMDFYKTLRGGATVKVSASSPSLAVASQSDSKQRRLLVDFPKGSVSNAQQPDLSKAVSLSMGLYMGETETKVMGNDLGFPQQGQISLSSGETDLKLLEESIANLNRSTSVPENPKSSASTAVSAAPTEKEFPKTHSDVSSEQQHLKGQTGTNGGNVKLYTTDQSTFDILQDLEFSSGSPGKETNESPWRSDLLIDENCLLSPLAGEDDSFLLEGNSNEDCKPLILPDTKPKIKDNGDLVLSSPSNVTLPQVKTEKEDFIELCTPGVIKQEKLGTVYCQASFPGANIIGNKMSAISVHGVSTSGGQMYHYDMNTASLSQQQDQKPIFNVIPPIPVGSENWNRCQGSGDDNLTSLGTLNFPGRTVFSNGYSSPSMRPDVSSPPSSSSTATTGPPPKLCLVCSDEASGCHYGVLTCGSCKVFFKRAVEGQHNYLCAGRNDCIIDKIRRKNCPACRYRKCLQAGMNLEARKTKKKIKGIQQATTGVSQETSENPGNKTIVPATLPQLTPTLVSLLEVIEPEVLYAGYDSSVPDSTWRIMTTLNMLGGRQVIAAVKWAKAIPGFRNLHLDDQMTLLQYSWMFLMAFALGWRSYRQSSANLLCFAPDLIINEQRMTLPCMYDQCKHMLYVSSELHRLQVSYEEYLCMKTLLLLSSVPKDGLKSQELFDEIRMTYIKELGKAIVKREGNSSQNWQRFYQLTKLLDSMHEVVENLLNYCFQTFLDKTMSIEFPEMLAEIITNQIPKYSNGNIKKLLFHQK
Procedure, shortened: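 Transient MRTU transfection of HepG2 (GAL4-UAS reporters, exogenous NR-GAL4 chimeras), 24 h dosing. Readout: reporter transcript via RT-PCR + capillary electrophoresis fluorescence. Positive direction vs DMSO baseline.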

[2] = biological target: Oxysterols receptor LXR-alpha (Homo sapiens) (UniProt Q13133); experiment: ATG_LXRa_TRANS: Attagene TRANS-FACTORIAL HepG2 Assay for human Liver X Receptor alpha (LXRa) (AID 2282980; active = hit-call score of the fitted dose curve at least 0.9, where 1 is the maximum); details: HepG2 Attagene TRANS reporter, LXRa transactivation
Oxysterols receptor LXR-alpha (Homo sapiens), sequence (Q13133 whole entry, looked up, the tested form may be a part): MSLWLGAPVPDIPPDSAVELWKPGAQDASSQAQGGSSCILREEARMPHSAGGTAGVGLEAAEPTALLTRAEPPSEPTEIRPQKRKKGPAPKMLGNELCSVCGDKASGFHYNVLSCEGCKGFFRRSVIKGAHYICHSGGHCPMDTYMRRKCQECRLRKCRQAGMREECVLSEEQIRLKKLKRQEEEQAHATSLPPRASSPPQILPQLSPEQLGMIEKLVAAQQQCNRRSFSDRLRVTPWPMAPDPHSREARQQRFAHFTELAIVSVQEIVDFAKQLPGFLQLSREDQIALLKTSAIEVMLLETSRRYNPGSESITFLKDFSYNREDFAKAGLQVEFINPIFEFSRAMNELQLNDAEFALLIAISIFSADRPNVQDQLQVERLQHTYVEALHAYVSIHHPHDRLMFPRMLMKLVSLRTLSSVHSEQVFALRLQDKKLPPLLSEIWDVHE
Procedure, shortened: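 In this multiplexed TRANS system, compounds act on HepG2 cells carrying GAL4-UAS reporter units and a receptor-GAL4 fusion for 24 h. Induced reporter RNA is amplified, fluorescently labelled and sized by capillary electrophoresis, with DMSO as baseline.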

[3] = biological target: Oxysterols receptor LXR-beta (Homo sapiens) (UniProt P55055); experiment: ATG_LXRb_TRANS: Attagene TRANS-FACTORIAL HepG2 Assay for human Liver X Receptor beta (LXRb) (AID 2282981; active = hit-call score of the fitted dose curve at least 0.9, where 1 is the maximum); details: HepG2 Attagene TRANS GAL4-LXRb reporter, mRNA
Oxysterols receptor LXR-beta (Homo sapiens), sequence (P55055 whole entry, looked up, the tested form may be a part): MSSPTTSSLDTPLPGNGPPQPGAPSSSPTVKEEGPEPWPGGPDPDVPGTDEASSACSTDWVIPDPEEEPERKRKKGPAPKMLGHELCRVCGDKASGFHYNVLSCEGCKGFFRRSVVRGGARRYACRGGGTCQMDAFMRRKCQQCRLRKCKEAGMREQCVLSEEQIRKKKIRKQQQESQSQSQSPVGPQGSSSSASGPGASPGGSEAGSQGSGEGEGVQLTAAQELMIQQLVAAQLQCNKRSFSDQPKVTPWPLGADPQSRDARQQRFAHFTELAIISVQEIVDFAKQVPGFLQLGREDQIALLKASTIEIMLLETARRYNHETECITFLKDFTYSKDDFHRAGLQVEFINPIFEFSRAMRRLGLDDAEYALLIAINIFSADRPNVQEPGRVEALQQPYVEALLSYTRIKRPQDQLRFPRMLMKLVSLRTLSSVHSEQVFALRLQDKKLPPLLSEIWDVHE
Procedure, shortened: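 Gain-of-signal mRNA reporter endpoint, DMSO as negative control. Transiently transfected HepG2 cells carrying the NR-Gal4 chimera and GAL4-UAS reporter units were treated 24 h; transcripts quantified by RT-PCR and capillary electrophoresis fluorescence.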

[4] = biological target: Hepatocyte nuclear factor 4-alpha (Homo sapiens) (UniProt P41235); experiment: ATG_HNF4a_TRANS: Attagene TRANS-FACTORIAL HepG2 Assay for human Hepatocyte Nuclear Factor 4 alpha (HNF4a) (AID 2282982; active = hit-call score of the fitted dose curve at least 0.9, where 1 is the maximum); details: HepG2 HNF4a transactivation reporter, mRNA readout
Hepatocyte nuclear factor 4-alpha (Homo sapiens), sequence (P41235 whole entry, looked up, the tested form may be a part): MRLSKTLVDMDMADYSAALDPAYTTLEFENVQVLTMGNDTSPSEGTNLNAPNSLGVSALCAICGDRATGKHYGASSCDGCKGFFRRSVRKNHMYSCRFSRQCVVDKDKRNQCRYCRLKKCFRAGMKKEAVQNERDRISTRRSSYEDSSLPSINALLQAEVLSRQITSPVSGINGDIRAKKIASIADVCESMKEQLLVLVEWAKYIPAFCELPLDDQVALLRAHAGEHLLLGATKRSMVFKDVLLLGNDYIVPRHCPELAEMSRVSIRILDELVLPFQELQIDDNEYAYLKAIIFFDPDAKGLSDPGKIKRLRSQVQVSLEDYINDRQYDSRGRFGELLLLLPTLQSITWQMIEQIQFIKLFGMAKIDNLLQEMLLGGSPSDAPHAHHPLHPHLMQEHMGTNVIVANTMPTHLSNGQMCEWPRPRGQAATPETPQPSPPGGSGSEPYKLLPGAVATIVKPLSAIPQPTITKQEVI
Procedure, shortened: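 Gain-of-signal mRNA induction, relative to DMSO vehicle, was read after 24 h compound treatment of HepG2 cells bearing transfected GAL4-UAS reporters. Detection used RT-PCR, 6-FAM primer extension and capillary electrophoresis.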

[5] = ATG_M_06_TRANS: Attagene TRANS-FACTORIAL HepG2 Assay for M06 Transcription Factor (Internal Marker) (AID 2282983; active = hit-call score of the fitted dose curve at least 0.9, where 1 is the maximum); details: HepG2 Attagene TRANS M06 internal marker reporter
Procedure, shortened: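 Internal-marker background readout from a multiplexed TRANS reporter system in HepG2; 24 h dosing; mRNA induction quantified by RT-PCR plus capillary electrophoresis fluorescence; DMSO as negative control and baseline.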

[6] = ATG_M_32_TRANS: Attagene TRANS-FACTORIAL HepG2 Assay for M32 Transcription Factor (Internal Marker) (AID 2282984; active = hit-call score of the fitted dose curve at least 0.9, where 1 is the maximum;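 note: transcript level of a background control reporter unit measured by RT-PCR and capillary electrophoresis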); details: HepG2 Attagene TRANS M32 internal marker reporter
Procedure, shortened: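 Capillary electrophoresis of 6-FAM-labelled reporter fragments gives the signal; data fitted for gain over DMSO negative control. Source: HepG2 cells bearing transient multiple reporter transcription units, 24 h exposure.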

[7] = biological target: Nuclear receptor subfamily 4 group A member 2 (Homo sapiens) (UniProt P43354); experiment: ATG_NURR1_TRANS: Attagene TRANS-FACTORIAL HepG2 Assay for human Nuclear Receptor Related Protein 1 (NURR1) (AID 2282985; active = hit-call score of the fitted dose curve at least 0.9, where 1 is the maximum); details: HepG2 Attagene TRANS reporter, mRNA readout
Procedure, shortened: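 HepG2 / transient MRTU transfection / 24 h compound exposure / RT-PCR + CE fluorescence of reporter mRNA / gain-of-signal vs DMSO.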

[8] = biological target: Transcriptional activator Myb (Homo sapiens) (UniProt P10242); experiment: ATG_Myb_CIS: Attagene CIS-FACTORIAL HepG2 Assay for human Myeloblastosis (Myb) Proto-Oncogene Transcription Factor (AID 2282986); details: HepG2 Attagene CIS-FACTORIAL Myb reporter transcription; actives raise or lower the signal
Transcriptional activator Myb (Homo sapiens), sequence (P10242 whole entry, looked up): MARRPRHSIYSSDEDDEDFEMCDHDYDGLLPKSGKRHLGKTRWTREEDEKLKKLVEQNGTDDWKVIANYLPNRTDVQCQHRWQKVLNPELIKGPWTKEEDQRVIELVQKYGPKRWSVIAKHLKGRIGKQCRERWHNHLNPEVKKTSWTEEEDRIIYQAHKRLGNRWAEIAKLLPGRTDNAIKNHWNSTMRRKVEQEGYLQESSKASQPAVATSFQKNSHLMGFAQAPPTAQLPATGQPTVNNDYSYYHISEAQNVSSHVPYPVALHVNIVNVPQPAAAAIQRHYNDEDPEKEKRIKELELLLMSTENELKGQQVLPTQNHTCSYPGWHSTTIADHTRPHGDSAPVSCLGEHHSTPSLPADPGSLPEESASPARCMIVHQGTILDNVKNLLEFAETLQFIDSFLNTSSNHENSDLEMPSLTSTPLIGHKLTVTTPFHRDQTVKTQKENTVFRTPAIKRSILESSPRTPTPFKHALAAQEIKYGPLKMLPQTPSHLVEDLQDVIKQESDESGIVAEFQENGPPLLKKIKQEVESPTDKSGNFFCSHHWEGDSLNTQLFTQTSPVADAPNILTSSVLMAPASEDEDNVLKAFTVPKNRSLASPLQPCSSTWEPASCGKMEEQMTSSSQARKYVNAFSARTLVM
Procedure, shortened: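 HepG2, transient MRTU transfection (cis-element promoters, endogenous TF activity), 24 h compound exposure. Readout: reporter mRNA via RT-PCR, 6-FAM labeling, HpaI digest, capillary electrophoresis. Gain/loss fit vs DMSO.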

[9] = biological target: Nuclear respiratory factor 1 (Homo sapiens) (UniProt Q16656); experiment: ATG_NRF1_CIS: Attagene CIS-FACTORIAL HepG2 Assay for human Nuclear Respiratory Factor 1 (NRF1) Orphan Gene (AID 2282987); details: HepG2 NRF1 cis-element reporter, Attagene multiplex; actives raise or lower the signal
Nuclear respiratory factor 1 (Homo sapiens), sequence (Q16656 whole entry, looked up): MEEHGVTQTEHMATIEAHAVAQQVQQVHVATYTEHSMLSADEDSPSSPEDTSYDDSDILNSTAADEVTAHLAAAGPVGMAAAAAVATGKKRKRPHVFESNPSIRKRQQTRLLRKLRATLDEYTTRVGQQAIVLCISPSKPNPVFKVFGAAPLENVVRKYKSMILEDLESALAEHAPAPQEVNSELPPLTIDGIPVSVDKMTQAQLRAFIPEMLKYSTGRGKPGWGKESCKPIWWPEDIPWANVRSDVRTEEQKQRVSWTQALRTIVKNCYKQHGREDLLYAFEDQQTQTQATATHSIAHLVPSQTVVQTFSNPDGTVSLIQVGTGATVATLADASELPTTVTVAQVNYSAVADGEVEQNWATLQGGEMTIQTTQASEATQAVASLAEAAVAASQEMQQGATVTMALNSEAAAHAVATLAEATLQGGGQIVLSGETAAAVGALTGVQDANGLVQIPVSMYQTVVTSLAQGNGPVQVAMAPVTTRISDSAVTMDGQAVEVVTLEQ
Procedure, shortened: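 Endogenous NRF1-driven reporter transcription measured in transiently transfected human HepG2 liver cells. Readout: reporter mRNA by RT-PCR and capillary electrophoresis with fluorescence detection, 24 h post-dosing. Gain or loss of signal fitted relative to DMSO baseline.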

[10] = ATG_NFI_CIS: Attagene CIS-FACTORIAL HepG2 Assay for human Nuclear Factor I (NFI) (AID 2282989); details: HepG2 cis-regulatory reporter, NFI response element transcription; actives raise or lower the signal
Procedure, shortened: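 Transfected HepG2 liver cells, exposed 24 h, supplied total RNA for oligo(dT) reverse transcription and reporter-specific PCR. Labelled, HpaI-cut fragments were sized by capillary electrophoresis; DMSO set the baseline for bidirectional fitting.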

[11] = biological target: Myc proto-oncogene protein (Homo sapiens) (UniProt P01106); experiment: ATG_Myc_CIS: Attagene CIS-FACTORIAL HepG2 Assay for human Myelocytomatosis (Myc) Proto-Oncogene Transcription Factor (AID 2282990); details: HepG2, Attagene cis-reporter transcription factor activity; actives raise or lower the signal
Myc proto-oncogene protein (Homo sapiens), sequence (P01106 whole entry, looked up): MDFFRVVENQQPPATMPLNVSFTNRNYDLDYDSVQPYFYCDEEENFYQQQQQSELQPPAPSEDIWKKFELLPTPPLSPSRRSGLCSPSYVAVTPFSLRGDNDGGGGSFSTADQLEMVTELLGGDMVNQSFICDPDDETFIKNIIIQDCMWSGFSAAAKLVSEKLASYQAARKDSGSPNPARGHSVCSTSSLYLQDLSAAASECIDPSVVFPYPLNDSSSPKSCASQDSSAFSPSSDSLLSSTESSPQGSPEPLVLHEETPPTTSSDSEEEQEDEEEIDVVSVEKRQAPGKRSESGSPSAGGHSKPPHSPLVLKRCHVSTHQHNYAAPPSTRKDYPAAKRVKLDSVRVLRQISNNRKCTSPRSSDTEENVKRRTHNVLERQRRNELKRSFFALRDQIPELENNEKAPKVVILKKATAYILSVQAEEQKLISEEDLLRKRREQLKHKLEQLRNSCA
Procedure, shortened: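 Transiently transfected HepG2 cells bearing cis-promoter reporter units for endogenous transcription factors; 24 h exposure. Reporter mRNA measured by RT-PCR, 6-FAM primer extension, HpaI cut and capillary electrophoresis; bidirectional fit relative to DMSO.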

[12] = ATG_NF_kB_CIS: Attagene CIS-FACTORIAL HepG2 Assay for human Nuclear Factor Kappa B (NF-kB) (AID 2282991); details: HepG2 Attagene cis-factorial NF-kB reporter mRNA; actives raise or lower the signal
Procedure, shortened: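 Read-out: reporter transcript levels quantified by RT-PCR plus capillary electrophoresis of 6-FAM-labelled, HpaI-cut fragments. Transfected HepG2 cells, 24 h compound exposure, endogenous NF-kB-driven cis element; gain or loss scored versus DMSO.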

[13] = ATG_NRF2_ARE_CIS: Attagene CIS-FACTORIAL HepG2 Assay for human Nuclear Factor Erythroid 2 Related Factor 2 (NFR2) response to Antioxidant Response Elements (ARE) (AID 2282992); details: HepG2 Attagene ARE/NRF2 reporter, transcription factor activity; actives raise or lower the signal
Procedure, shortened: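 HepG2 cells transiently transfected with multiplexed cis-element reporter constructs, 24 h after chemical dosing; reporter mRNA quantified by RT-PCR, fluorescent primer extension, HpaI digestion and capillary electrophoresis. Bidirectional fit relative to DMSO.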

[14] = biological target: Cellular tumor antigen p53 (Homo sapiens) (UniProt P04637); experiment: ATG_p53_CIS: Attagene CIS-FACTORIAL HepG2 Assay for human p53 Transcription Factor (AID 2282994); details: HepG2 p53 cis-element reporter, Attagene mRNA; actives raise or lower the signal
Cellular tumor antigen p53 (Homo sapiens), sequence (P04637 whole entry, looked up): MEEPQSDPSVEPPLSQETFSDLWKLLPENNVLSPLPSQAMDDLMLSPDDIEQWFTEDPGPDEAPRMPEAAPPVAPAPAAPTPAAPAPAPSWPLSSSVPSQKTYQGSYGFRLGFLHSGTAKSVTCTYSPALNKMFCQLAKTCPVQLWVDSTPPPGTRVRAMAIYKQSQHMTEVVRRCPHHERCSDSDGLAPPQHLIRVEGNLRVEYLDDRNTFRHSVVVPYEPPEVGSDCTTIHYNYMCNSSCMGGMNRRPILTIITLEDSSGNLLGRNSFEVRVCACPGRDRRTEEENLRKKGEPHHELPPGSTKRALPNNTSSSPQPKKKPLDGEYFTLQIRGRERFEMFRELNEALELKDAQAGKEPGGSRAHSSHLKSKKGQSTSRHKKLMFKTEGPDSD
Procedure, shortened: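 HepG2 cells transiently transfected with cis-regulated multiple reporter transcription units, dosed 24 h. Reporter mRNA measured by RT-PCR, 6-FAM primer extension, HpaI digestion and capillary electrophoresis; bidirectional fit relative to DMSO.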

[15] = BSK_3C_TissueFactor: BioMAP Diversity Plus: 3C Assay for Tissue Factor Biomarker Activity (AID 2282997); details: BioMAP 3C HUVEC, tissue factor biomarker readout; actives raise or lower the signal
Procedure, shortened: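 Endothelial monolayers (human umbilical vein, primary) are dosed, incubated 24 h, and assayed for Tissue Factor by ELISA; DMSO serves as negative control for bidirectional fitting.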

[16] = BSK_3C_uPAR: BioMAP Diversity Plus: 3C Assay for Urokinase-type plasminogen activator receptor (uPAR) Biomarker Activity (AID 2282998); details: BioMAP 3C HUVEC, uPAR biomarker ELISA; actives raise or lower the signal
Procedure, shortened: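 In this endothelial cell-based assay, human umbilical vein primary cells were treated with chemicals and harvested at 24 h. uPAR was quantified using ELISA, with gains or losses fitted relative to DMSO controls.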

[17] = BSK_3C_VCAM1: BioMAP Diversity Plus: 3C Assay for Vascular cell adhesion molecule 1 (VCAM1) Biomarker Activity (AID 2282999); details: BioMAP 3C HUVEC, VCAM1 ELISA, cytokine-stimulated; actives raise or lower the signal
Procedure, shortened: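 Human umbilical vein endothelial cells (3C system), biomarker read by ELISA 24 h after dosing; bidirectional fit against DMSO baseline. Cytotoxicity tracked by SRB total-protein staining in parallel cultures at biomarker time.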

[18] = biological target: Estrogen-related receptor gamma (Homo sapiens) (UniProt P62508); experiment: ATG_ERRg_TRANS: Attagene TRANS-FACTORIAL HepG2 Assay for human Estrogen-Related Receptor gamma (ERRg) (AID 2282977; active = hit-call score of the fitted dose curve at least 0.9, where 1 is the maximum;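 note: hits increase reporter signal over DMSO so potencies reflect activators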); details: HepG2 Attagene TRANS reporter, ERRg transactivation
Procedure, shortened: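 Transient HepG2 transfectants, 24 h compound exposure, GAL4-UAS reporter mRNA by RT-PCR/6-FAM labelling/capillary electrophoresis; positive direction vs DMSO.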

[19] = biological target: Bile acid receptor (Homo sapiens) (UniProt Q96RI1); experiment: ATG_FXR_TRANS: Attagene TRANS-FACTORIAL HepG2 Assay for Farnesoid X Receptor (FXR) (AID 2282979; active = hit-call score of the fitted dose curve at least 0.9, where 1 is the maximum;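 note: hits raise reporter mRNA above DMSO so AC50 marks FXR activation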); details: HepG2 Attagene TRANS FXR-GAL4 reporter transcription
Bile acid receptor (Homo sapiens), sequence (Q96RI1 whole entry, looked up, the tested form may be a part): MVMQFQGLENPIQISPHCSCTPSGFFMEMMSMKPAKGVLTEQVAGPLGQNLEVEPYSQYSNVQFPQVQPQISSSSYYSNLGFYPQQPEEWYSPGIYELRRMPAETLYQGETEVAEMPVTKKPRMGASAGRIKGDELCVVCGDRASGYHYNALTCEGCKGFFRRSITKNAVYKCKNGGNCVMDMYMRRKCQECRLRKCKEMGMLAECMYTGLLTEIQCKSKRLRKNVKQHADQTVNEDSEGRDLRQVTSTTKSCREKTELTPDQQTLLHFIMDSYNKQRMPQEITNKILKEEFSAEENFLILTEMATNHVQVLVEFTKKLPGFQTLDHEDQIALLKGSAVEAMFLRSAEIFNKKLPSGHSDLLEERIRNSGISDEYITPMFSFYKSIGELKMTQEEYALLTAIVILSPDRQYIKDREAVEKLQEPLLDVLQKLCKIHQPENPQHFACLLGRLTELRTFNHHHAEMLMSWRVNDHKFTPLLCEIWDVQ
Procedure, shortened: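 After 24 h chemical treatment of transfected HepG2 cells, GAL4-UAS reporter transcripts driven by an exogenous FXR-GAL4 fusion were measured by RT-PCR and capillary electrophoresis. Increases over DMSO were fitted.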

Compound | outcome [1] | outcome [2] | outcome [3] | outcome [4] | outcome [5] | outcome [6] | outcome [7] | outcome [8] | outcome [9] | outcome [10] | outcome [11] | outcome [12] | outcome [13] | outcome [14] | outcome [15] | outcome [16] | outcome [17] | outcome [18] | outcome [19] | AC50 [2]
Clc1ccc(Cl)cc1 | inactive | inactive | inactive | inactive | inactive | inactive | inactive | inactive | inactive | inactive | inactive | inactive | inactive | inactive | inactive | inactive | inactive |  |  | 
Cc1cc(O)ccc1Cl | inactive |  |  | inactive | inactive |  |  | inactive | inactive | inactive | inactive | inactive | inactive | inactive | inactive | inactive | inactive | inactive | inactive | 24.3 µM (active)
